Reference: article PMC4336329 (PLoS ONE, 2015)
Screen size: about 310,000 compounds; about 14,000 (4.5%) showed an effect of 50% or more. Effects have a minus sign here. Only a selection was taken, and strong results are over-represented in it overall.

target: human ether-à-go-go-related gene (hERG) potassium channel (human, UniProt Q12809); assay: primary screen, population patch clamp on CHO cells stably expressing hERG; higher = less effect of the substance
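Also: peak tail current of the secondary pulse compared with the same well before compound.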

Chain of human ether-à-go-go-related gene (hERG) potassium channel (Q12809 whole entry, looked up): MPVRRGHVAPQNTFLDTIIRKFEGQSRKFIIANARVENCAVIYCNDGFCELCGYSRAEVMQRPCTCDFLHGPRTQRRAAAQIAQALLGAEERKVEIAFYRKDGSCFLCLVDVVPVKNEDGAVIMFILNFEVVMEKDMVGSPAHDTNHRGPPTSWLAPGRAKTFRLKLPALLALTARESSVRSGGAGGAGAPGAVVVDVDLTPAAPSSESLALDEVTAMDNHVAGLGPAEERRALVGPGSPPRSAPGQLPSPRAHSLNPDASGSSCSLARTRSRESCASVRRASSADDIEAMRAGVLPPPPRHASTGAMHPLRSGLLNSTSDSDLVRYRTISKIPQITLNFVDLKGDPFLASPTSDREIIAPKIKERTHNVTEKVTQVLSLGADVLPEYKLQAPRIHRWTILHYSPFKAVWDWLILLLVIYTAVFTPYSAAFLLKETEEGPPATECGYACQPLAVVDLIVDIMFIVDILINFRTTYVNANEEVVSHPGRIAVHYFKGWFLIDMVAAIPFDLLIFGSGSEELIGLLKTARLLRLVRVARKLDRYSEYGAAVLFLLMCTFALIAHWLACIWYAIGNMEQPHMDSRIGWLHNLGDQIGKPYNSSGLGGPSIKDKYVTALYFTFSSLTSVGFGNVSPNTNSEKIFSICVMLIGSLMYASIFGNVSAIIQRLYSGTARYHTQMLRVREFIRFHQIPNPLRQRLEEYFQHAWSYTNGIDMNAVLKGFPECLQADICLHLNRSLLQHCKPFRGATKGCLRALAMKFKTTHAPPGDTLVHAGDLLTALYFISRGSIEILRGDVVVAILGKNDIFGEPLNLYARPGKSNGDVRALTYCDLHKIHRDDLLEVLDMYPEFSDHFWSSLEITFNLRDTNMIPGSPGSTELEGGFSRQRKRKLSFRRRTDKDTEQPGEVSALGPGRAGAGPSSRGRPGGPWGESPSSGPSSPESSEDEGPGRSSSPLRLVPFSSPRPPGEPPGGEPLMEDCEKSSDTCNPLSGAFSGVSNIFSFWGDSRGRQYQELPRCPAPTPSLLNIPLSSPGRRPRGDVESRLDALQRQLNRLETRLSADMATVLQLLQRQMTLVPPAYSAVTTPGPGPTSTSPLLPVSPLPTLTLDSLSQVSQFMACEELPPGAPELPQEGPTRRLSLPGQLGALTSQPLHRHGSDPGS

**Q.** How did the “hERG current change (%, negative = inhibition) at 10uM” value turn out when `Cc1cc(NC(=O)COC(=O)C(C)Oc2ccc(Cl)cc2Cl)no1` (centres unmarked) was run?
**A.** 12.2%

**Q.** `COc1ccc(-c2c(-c3ccc(OCC(=O)NN)cc3O)n[nH]c2C(F)(F)F)cc1` was tested. Which “hERG current change (%, negative = inhibition) at 10uM” value did it give?
**A.** -5.25%

**Q.** How did the “hERG current change (%, negative = inhibition) at 10uM” value turn out when `CC(=O)Nc1ccc(N2C(=O)c3ccc(C(=O)Nc4nnc(SCc5ccc(F)cc5)s4)cc3C2=O)cc1` was run?
**A.** 13.4%

**Q.** With `BrC(=C\c1ccccc1)/C=N/Nc1ccc2nncn2n1` as the compound, how does the “hERG current change (%, negative = inhibition) at 10uM” value read?
**A.** -21.6%

**Q.** For `COc1ccccc1CCc1nnc(CCC(=O)NCCOc2cccnc2)o1`, which “hERG current change (%, negative = inhibition) at 10uM” value is on record?
**A.** 7.9%

**Q.** With `CCOC(=O)N1CCC(N2C(=O)c3ccccc3C2Nc2cc(OC)c(OC)c(OC)c2)CC1` (centres unmarked) as the compound, how does the “hERG current change (%, negative = inhibition) at 10uM” value read?
**A.** -17.8%

**Q.** For `COc1ccc(C(=O)C2CCCN(C(=O)CCc3ccccn3)C2)c(C)c1` (centres unmarked), which “hERG current change (%, negative = inhibition) at 10uM” value is on record?
**A.** -14.7%

**Q.** For `CC(C)CC(=O)C(=O)[O-].[Na+]`, which “hERG current change (%, negative = inhibition) at 10uM” value is on record?
**A.** -0.864%

**Q.** For `COc1ccc(CC2(CCc3ccncc3)C(=O)NC(=O)NC2=O)cc1`, which “hERG current change (%, negative = inhibition) at 10uM” value is on record?
**A.** 22.5%

**Q.** Which “hERG current change (%, negative = inhibition) at 10uM” value does the source give for `Cc1ccc(NC(=O)CN2CCCN(S(=O)(=O)c3ccc(Br)s3)CC2)cc1` here?
**A.** -50.1%

**Q.** `O=C(Nc1cc(Cl)ccc1O)c1cc(-c2ccco2)on1` was tested. Which “hERG current change (%, negative = inhibition) at 10uM” value did it give?
**A.** 8.36%

**Q.** How did the “hERG current change (%, negative = inhibition) at 10uM” value turn out when `Cc1nnc2sc(-c3ccc(-c4ccc(Cl)c(C(F)(F)F)c4)o3)nn12` was run?
**A.** 3.66%

**Q.** `COc1ccc(C(=O)NC2CC3CCCC(C2)N3Cc2ccccc2)cc1OC` (centres unmarked) was tested. Which “hERG current change (%, negative = inhibition) at 10uM” value did it give?
**A.** -23.6%

**Q.** `O=C(c1cccs1)N1CCN(c2ccc(F)cc2)CC1` was tested. Which “hERG current change (%, negative = inhibition) at 10uM” value did it give?
**A.** -9.63%

**Q.** For `Cc1ccc(-c2noc(CSc3nc(N)cc(N)n3)n2)cc1`, which “hERG current change (%, negative = inhibition) at 10uM” value is on record?
**A.** -4.24%

**Q.** How did the “hERG current change (%, negative = inhibition) at 10uM” value turn out when `O=C(CCC(F)(F)F)N1CCC(CO)(CCc2ccccc2)CC1` was run?
**A.** -12%

**Q.** Which “hERG current change (%, negative = inhibition) at 10uM” value does the source give for `COc1ccccc1OCC(=O)Nc1ccccc1C(=O)N1CCCCC1` here?
**A.** 11.6%

**Q.** `COc1ccc(CC2(CO)CCN(C(=O)NCc3ccccc3)CC2)cc1` was tested. Which “hERG current change (%, negative = inhibition) at 10uM” value did it give?
**A.** -2.8%

**Q.** `CC(=O)N1CCc2cc(Br)cc(S(=O)(=O)NCc3ccc(Cl)cc3)c21` was tested. Which “hERG current change (%, negative = inhibition) at 10uM” value did it give?
**A.** -58.6%

**Q.** With `CC(C)CCN1CCN(Cc2nc3ccccc3s2)CC1CCO` (centres unmarked) as the compound, how does the “hERG current change (%, negative = inhibition) at 10uM” value read?
**A.** -41.4%

**Q.** Which “hERG current change (%, negative = inhibition) at 10uM” value does the source give for `COc1ccc(C(=O)Nc2ccccc2C(=O)NCC2CCCO2)cc1` (centres unmarked) here?
**A.** 4.28%

**Q.** Which “hERG current change (%, negative = inhibition) at 10uM” value does the source give for `Cc1ccc(C(=O)N/C(=C\c2ccc(-c3cccc([N+](=O)[O-])c3)o2)C(=O)NCCCN2CCOCC2)cc1` here?
**A.** -74.9%

**Q.** `CC(C)CCNC(=O)NC(=O)CSc1nnc2ccccn12` was tested. Which “hERG current change (%, negative = inhibition) at 10uM” value did it give?
**A.** 15.6%

**Q.** With `CC(C)CNC(=S)N1CCC(C(=O)c2ccc(F)cc2)CC1` as the compound, how does the “hERG current change (%, negative = inhibition) at 10uM” value read?
**A.** -61.4%

**Q.** How did the “hERG current change (%, negative = inhibition) at 10uM” value turn out when `COc1ccccc1/C=C/CN1CCC(Oc2ccc(C(=O)N3CCCC3)cc2)CC1` was run?
**A.** -24.3%

**Q.** Which “hERG current change (%, negative = inhibition) at 10uM” value does the source give for `Cl.O=C(c1ccc(Cl)cc1)N1CCN(CCc2ccccn2)CC1` here?
**A.** -69%

**Q.** Which “hERG current change (%, negative = inhibition) at 10uM” value does the source give for `COc1ccc(OCC(=O)Nc2ccccc2OC(F)F)cc1` here?
**A.** -22.2%

**Q.** Which “hERG current change (%, negative = inhibition) at 10uM” value does the source give for `c1ccc2c(c1)OCCOCCOCCOCCOc1ccccc1OCCOCCOCCO2` here?
**A.** -62.1%

**Q.** Which “hERG current change (%, negative = inhibition) at 10uM” value does the source give for `O=C(c1ccco1)N1CCN(C(=O)c2oc(=O)c3ccccc3c2-c2ccccc2)CC1` here?
**A.** -50.7%

**Q.** Which “hERG current change (%, negative = inhibition) at 10uM” value does the source give for `CCc1cccc(C)c1NC(=O)C1CCCN(S(C)(=O)=O)C1` (centres unmarked) here?
**A.** 23.6%

**Q.** For `CCCN1CNC(=S)N(c2cccc(C)c2)C1`, which “hERG current change (%, negative = inhibition) at 10uM” value is on record?
**A.** 17%

**Q.** `COc1ccc(CCNC(=O)c2cc([N+](=O)[O-])ccc2N2CCOCC2)cc1` was tested. Which “hERG current change (%, negative = inhibition) at 10uM” value did it give?
**A.** -33%

**Q.** `CC(=O)c1ccc(OCC(=O)N(C2CCCCC2)C2CCS(=O)(=O)C2)cc1` (centres unmarked) was tested. Which “hERG current change (%, negative = inhibition) at 10uM” value did it give?
**A.** -2.18%

**Q.** Which “hERG current change (%, negative = inhibition) at 10uM” value does the source give for `OCCC1CN(Cc2cccc(OC3CCCC3)c2)CCN1Cc1ccsc1` (centres unmarked) here?
**A.** -70%

**Q.** How did the “hERG current change (%, negative = inhibition) at 10uM” value turn out when `Cc1onc(-c2ccccc2Cl)c1C(=O)Nc1ccc2c(c1)OCO2` was run?
**A.** 10.3%

**Q.** `COc1ccc(CNC(=S)Nc2ccc3nc(N4CCN(C)CC4)cc(C)c3c2)cc1` was tested. Which “hERG current change (%, negative = inhibition) at 10uM” value did it give?
**A.** -51.1%

**Q.** Which “hERG current change (%, negative = inhibition) at 10uM” value does the source give for `COc1cccc(NC(=O)c2cnc[nH]2)c1` here?
**A.** 25.1%

**Q.** `CCOC(=O)c1sc2nc(N3CCCC3)c3c(c2c1N)CC(C)(C)OC3` was tested. Which “hERG current change (%, negative = inhibition) at 10uM” value did it give?
**A.** 10.4%

**Q.** With `CCCC1(c2ccccc2)NC(=O)N(CC(=O)c2[nH]c(C)c(C(=O)OCC)c2C)C1=O` (centres unmarked) as the compound, how does the “hERG current change (%, negative = inhibition) at 10uM” value read?
**A.** 12.5%

**Q.** How did the “hERG current change (%, negative = inhibition) at 10uM” value turn out when `Fc1ccc(-c2nc3c(-c4ccccc4)cnn3cc2CCN2CCOCC2)cc1` was run?
**A.** -15.2%

**Q.** For `CC(Cc1cccs1)NC(=O)Nc1ccc(F)cc1` (centres unmarked), which “hERG current change (%, negative = inhibition) at 10uM” value is on record?
**A.** 18.2%

**Q.** Which “hERG current change (%, negative = inhibition) at 10uM” value does the source give for `CCCCn1cnc2c(c(-c3ccccc3)c(-c3ccccc3)n2Cc2ccco2)c1=N` here?
**A.** -75.1%

**Q.** Which “hERG current change (%, negative = inhibition) at 10uM” value does the source give for `Nc1ncc([N+](=O)[O-])cc1S(=O)(=O)c1ccccc1` here?
**A.** 8.32%

**Q.** With `CSc1ccc(CN2CCC(n3nccc3NC(=O)c3ccccc3C)CC2)cc1` as the compound, how does the “hERG current change (%, negative = inhibition) at 10uM” value read?
**A.** -75%

**Q.** Which “hERG current change (%, negative = inhibition) at 10uM” value does the source give for `CCOC(=O)c1[nH]ncc1CN1CCC(Cc2ccccc2)(C(=O)OCC)CC1` here?
**A.** -35.3%

**Q.** With `CN1CCN(Cc2nc3ccccc3n2C)CC1CCO` (centres unmarked) as the compound, how does the “hERG current change (%, negative = inhibition) at 10uM” value read?
**A.** 3.83%

**Q.** For `O=C(Nc1ccccc1N1CCCC1)c1cccnc1`, which “hERG current change (%, negative = inhibition) at 10uM” value is on record?
**A.** -0.385%

**Q.** `Cc1cc(C)c(CN2CCN(Cc3ccc(C)o3)C(CCO)C2)c(-n2cccn2)c1` (centres unmarked) was tested. Which “hERG current change (%, negative = inhibition) at 10uM” value did it give?
**A.** -76.4%

**Q.** How did the “hERG current change (%, negative = inhibition) at 10uM” value turn out when `Cc1ccc(OC(=S)Nc2ccc(F)cc2)cc1` was run?
**A.** 7.01%

**Q.** `OCCC1CN(Cc2cccs2)CCN1Cc1ccccc1` (centres unmarked) was tested. Which “hERG current change (%, negative = inhibition) at 10uM” value did it give?
**A.** -20.9%

**Q.** For `O=C(CSc1nc(O)cc(=O)[nH]1)N1c2ccccc2Sc2ccccc21`, which “hERG current change (%, negative = inhibition) at 10uM” value is on record?
**A.** 8.9%

**Q.** Which “hERG current change (%, negative = inhibition) at 10uM” value does the source give for `CCn1c(SCC(=O)N2CCCCC2C)nc2ccsc2c1=O` (centres unmarked) here?
**A.** -11.5%

**Q.** `CC(=O)c1cn(Cc2ccc(C#N)cc2)c2ccccc12` was tested. Which “hERG current change (%, negative = inhibition) at 10uM” value did it give?
**A.** -19.9%

**Q.** Which “hERG current change (%, negative = inhibition) at 10uM” value does the source give for `O=C(CN1CC=C(c2ccccc2)CC1)Nc1cc(Cl)ccc1Cl` here?
**A.** -12.8%

**Q.** Which “hERG current change (%, negative = inhibition) at 10uM” value does the source give for `O=C(CCCN1C(=O)/C(=C\c2ccccc2)SC1=S)Nc1ccc(O)cc1C(=O)O` here?
**A.** 18.1%

**Q.** For `CCn1cnc2cc(NCc3ccccc3Cl)ccc21`, which “hERG current change (%, negative = inhibition) at 10uM” value is on record?
**A.** -52.1%

**Q.** Which “hERG current change (%, negative = inhibition) at 10uM” value does the source give for `C1CCN(c2nc(N3CCCCC3)nc(N3CCNCC3)n2)CC1` here?
**A.** -7.81%

**Q.** How did the “hERG current change (%, negative = inhibition) at 10uM” value turn out when `CCOC(=O)c1cccc(NC(=O)CNC(=O)C2CCCCC2)c1` was run?
**A.** -3.8%

**Q.** How did the “hERG current change (%, negative = inhibition) at 10uM” value turn out when `CC(=O)c1cc(F)ccc1OCC(=O)N1CCN(c2ccc(F)cc2)CC1` was run?
**A.** -58.2%
